# Screens deposited in PubChem by several laboratories.
# TMEM16A act – activators or potentiators of mouse TMEM16A chloride channel; AID 623877; actives 0.3% (n = 340,000); B-score at 10 µM; HEK293 TMEM16A/YFP-H148Q/I152L, iodide quench fluorescence; active compounds read low;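 active means fluorescence-ratio B-score plate-corrected deviation score at least 3 library SD below zero, with starting fluorescence score within 5 deviations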;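 further: channel opened by trigger with iodide after compound preincubation; score built on the fluorescence ratio of max minus min over baseline; more negative score means more quench and so TMEM16A activation or potentiation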
# CHT PAM – allosterically activates the human high affinity choline transporter; CHT-expressing cells, membrane potential dye, choline EC20; active compounds read high; LV-AA mutant CHT in HEK293 cells; actives 0.49% (n = 310,000); B-score at 10 µM; Q9GZV3;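 active means initial fluorescence not abnormally high and integrated response B-score, plate-corrected, over 3 SD above library mean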
# ANO1 block – blocks the mouse calcium-activated chloride channel TMEM16A. HEK293 TMEM16A/YFP iodide influx fluorescence, ionomycin. AID 588511. normalized B-score (activity score, 25-100; higher = stronger inhibition) at 10 µM. Q8BHY3. actives 1.2% (n = 310,000);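 active means ratio plate-corrected score three or more library SD toward inhibition, starting fluorescence score within five deviations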;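 further: score derived from kinetic fluorescence span divided by baseline fluorescence per well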
# PKA-R1A activ – activators of PKA-R1A complex; AID 504707; activation, % at 11.4 µM; P00514+P68181; actives 0.083% (n = 340,000); PKA-R1A dissociation, Cy5-IP20 fluorescence polarization; scaled: DMSO 0%, 113 µM cGMP 100%;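 active means percent activation above the mean of all tested compounds plus 3 SD, cut at about 19% in these data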;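 further: higher means more PKAc released from R1A so a rise in polarization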
# CHT inh – inhibitors of human choline transporter CHT | CHT-expressing cells, membrane potential dye, choline response; active compounds read low | B-score at 10 µM | actives 0.86% (n = 310,000) | Q9GZV3 | AID 488975;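 active means B-score over 3 SD under the library average, and starting fluorescence ratio not unusually high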;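 further: choline stimulus applied at its EC90 after an EC20 pre-addition; B-score computed on integrated fluorescence ratio after choline addition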
# PKA-R2B act – PKA-R2B complex activation | P22694+P31323 | actives 0.079% (n = 340,000) | PKA-R2B holoenzyme dissociation, Cy5-IP20 fluorescence polarization; R2B truncated from residue 108, S112A mutant; 0% DMSO only, 100% 113 µM cGMP | activation, % at 11.4 µM;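 active means activation above a cutoff set at the mean over all compounds plus 3 SD, cut at about 18% in these data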;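 further: higher means more holoenzyme dissociation and a rise in polarization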
# Target sequence (P31323 whole entry, looked up, other chains not shown, the tested form may be a part): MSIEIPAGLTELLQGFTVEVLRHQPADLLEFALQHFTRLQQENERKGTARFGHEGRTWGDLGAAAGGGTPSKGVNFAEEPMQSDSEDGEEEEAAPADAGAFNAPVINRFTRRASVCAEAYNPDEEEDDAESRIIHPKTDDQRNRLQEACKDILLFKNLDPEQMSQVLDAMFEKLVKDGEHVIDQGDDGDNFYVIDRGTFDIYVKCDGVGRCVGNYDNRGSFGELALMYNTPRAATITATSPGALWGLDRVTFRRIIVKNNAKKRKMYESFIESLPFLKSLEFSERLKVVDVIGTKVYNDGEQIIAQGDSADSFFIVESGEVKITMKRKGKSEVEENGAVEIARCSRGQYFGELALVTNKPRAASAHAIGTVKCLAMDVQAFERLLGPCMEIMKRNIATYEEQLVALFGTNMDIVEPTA
# CHT act confirm – confirmation of human choline transporter (CHT) activators; shares compounds with CHT PAM; activation, % at 10 µM; CHT-expressing cells, membrane potential dye fluorescence (FDSS); % of choline EC20–EC90 response window; HEK293 expressing CHT LV-AA mutant; choline added at its EC20; actives 91% (n = 2,500); AID 504833;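 active means primary screen active, with duplicate mean activation above negative control mean plus 3 SD, cut at about 11% in these data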
# HEK293 MP dye – activity in parental HEK293 cells lacking CHT; actives 62% (n = 2,500); membrane potential dye fluorescence (FDSS); measured after EC20 choline addition; ratio readout change at 10 µM, hits read low; shares compounds with CHT PAM;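 active means duplicate-averaged ratio beyond 3 SD from buffer wells, up or down, though filed actives are nearly all decreases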
# An asterisk follows results filed as active; i = inactive; · = no result given. Hits are enriched below; roughly 2.5% of the tested compounds scored in any of these assays.
SMILES,TMEM16A act,CHT PAM,ANO1 block,PKA-R1A activ,CHT inh,PKA-R2B act,CHT act confirm,HEK293 MP dye
COc1ccc(OC)c2c(C)cc(N3CCCN(C)CC3)nc12,i,8*,i,-1,i,7,46*,-74*
COc1cccc(C(c2nnnn2CCc2ccccc2)N2CCN(c3ccccc3)CC2)c1OC (configuration not stated),i,6.8*,i,-2,i,-3,21*,i
Cc1ccc(OCC(O)Cn2c(=N)n(CCN3CCCCC3)c3ccccc32)cc1 (configuration not stated),i,9.6*,i,-1,i,-13,20*,i
COc1ccc(N2CCN(c3oc(COc4ccc(Cl)cc4)nc3C#N)CC2)cc1,i,8*,i,-18,i,-4,36*,i
CC1COc2c(N3CCN(C)CC3)c(F)cc3c(=O)c(C(=O)O)cn1c23 (configuration not stated),i,8.7*,i,16,i,-6,44*,-44*
CC(=O)Nc1ccc(S(=O)(=O)N2CCN(Cc3cccc([N+](=O)[O-])c3)CC2)cc1,i,i,i,·,i,·,·,·
Cc1cc(C)n2nc(SCC(=O)Nc3ccc(F)cc3[N+](=O)[O-])nc2n1,i,·,·,1,·,-12,·,·
CC(=O)NC(Cc1ccccc1C)C(=O)NC1CCN(C(=O)c2ccc(C)cc2)CC1 (configuration not stated),i,i,i,10,i,-3,·,·
CC1(C)CC(=O)c2sc(NS(=O)(=O)c3ccc(F)cc3)nc2C1,i,i,i,-12,i,9,·,·
Cc1ccsc1CN(C)C(=O)CN1C(=O)NC2(CCCCC2C)C1=O (configuration not stated),i,·,·,-1,·,2,·,·
CCCN(CC(=O)Nc1ccccc1Br)CC(=O)Nc1ccc(F)c(F)c1F,i,i,i,-21,i,-4,18*,i
O=C(N/C(=C\c1ccccc1)C(=O)N1CCOCC1)c1ccccc1Cl,i,i,i,-6,i,-10,·,·
Cc1cccc2cc(CN(CCCO)C(=O)Nc3ccc(Cl)cc3)c(=O)[nH]c12,i,·,·,-27,·,0,·,·
COc1ccccc1N1CCN(C(=O)c2ccc3c(c2)CCN3S(C)(=O)=O)CC1,i,i,i,7,i,-7,·,·
COc1ccccc1N1CCN(c2cc(N3CCCC3)nc(C)n2)CC1,i,7.5*,i,0,i,-4,54*,-48*
CCOC(=O)Nc1c(Cl)n(C)c(=O)n(C)c1=O,i,i,i,4,i,1,·,·
C=CCn1c(SCC(=O)O)nc2sc(CC)cc2c1=O,i,i,i,-2,i,-4,·,·
CC(C)C1Oc2ccccc2N(CC(=O)NC2CCCCC2)C1=O (configuration not stated),i,i,i,-6,i,0,9.8*,i
CCOC(=O)c1ccc2c(c1)n(CC)c(/C=C/Nc1ccccc1)[n+]2CC,i,i,i,-2,i,-4,32*,-83*
COc1cccc(C(C(=O)NC2CCCCC2)N(C(=O)c2csnn2)C2CC2)c1 (configuration not stated),i,i,i,5,i,7,·,·
Clc1ccc(-c2nc3ccncc3[nH]2)cc1,i,6.8*,i,-6,i,-8,52*,-51*
COc1ccc(Cl)cc1NC(=O)CN(C)C(=O)c1cc(-c2ccncc2)nc2ccccc12,i,7.8*,i,-3,i,-9,49*,i
